Data from ChEMBL document CHEMBL3988442, “University of Dundee, Small-Polar-MMV Screening Library” (2021).

target: AMP-activated protein kinase, AMPK (Homo sapiens) (UniProt P54646+O43741+P54619+Q9UGJ0+Q9Y478+Q13131+Q9UGI9); assay: AMP-dependent Kinase enzyme assay. An in vitro enzyme assay that detects ADP turnover that is directly proportional to AMPK activity. This uses naive AMPK that is activated during the assay with MK-8722; format: functional; set-up: scale not given: direction of the effect not stated beside the values; conditions: 30 µM

Compound | Percent Effect
Cc1cccc(-c2nccnc2C2CCCN(C)C2)c1 (stereo not given) | 11.8%
Cc1c(Br)cccc1CSc1nnc(CO)n1C | 4.59%
COc1ccc(Cl)cc1-n1nc(C2CCCC2)nc1Cn1cnnn1 | -6.62%
CC(C)OCCN1CCC(Nc2ncc(Br)cn2)CC1 | 10.5%
CC1(C)CC(CN2CCC3(CCC(=O)N(C4CCC4)C3)CC2)CCO1 (stereo not given) | -1.15%
CC(NC(=O)NC1CCN(Cc2ccncc2)CC1)c1ccc(F)cc1 (stereo not given) | 7.79%
O=C(CC1CC1)N1C[C@@H](O)[C@H](N2CCN(c3ccccc3)CC2)C1 | -9.15%
CC(C)CCc1noc(C[S+]([O-])CC(=O)NCc2ccccc2)n1 (stereo not given) | -1.86%
CCc1ccc(C(=O)N2CCCCC2CNS(C)(=O)=O)o1 (stereo not given) | -5.12%
CN(C(=O)c1ccccc1N(C)S(C)(=O)=O)c1ccc(C(C)(C)C)cc1 | 6.59%
CCc1cnc(CNC(=O)NCCCO)s1 | 9.14%
Cc1nnc(CN(C)CC(=O)N2CCCN(C3CCCC3)CC2)n1C | -11.4%
O=C(CCN1CCCO1)N1CC[C@@H](CNC(=O)N2CCCC2)[C@H](O)C1 | -5.68%
O=C(c1coc(-c2ccccc2)n1)N1CCS(=O)(=O)CC1 | 0.626%
CCCSCC(=O)N1CCCC(CO)(CCC)C1 (stereo not given) | 7%
CC(C)(C)c1cn2c(n1)C(CNCc1ccccn1)CCC2 (stereo not given) | -3.66%
CN(Cc1ccccc1)S(=O)(=O)N1C[C@H](C2CC2)[C@@H](N)C1 | -0.41%
Nc1cc(C(=O)N2CCC(Oc3cccc(C(F)(F)F)c3)CC2)ccn1 | -4.01%
Cc1nncn1CCN1C(=O)CC2(CCCC2)CC1=O | 9.66%
COc1ccccc1C(=O)N1CCN(C(=O)CCCc2cn[nH]c2)CC1 | -2.48%

Compound | Percent Effect
Cc1cc(C)c(NC(=O)Nc2cnn(CC(O)CN(C)C)c2)c(C)c1 (stereo not given) | 0.923%
O=C(O)c1cn(CC2CCCN(c3nc4ccccc4s3)C2)nn1 (stereo not given) | -1.06%
COCc1c(Br)cccc1NC(=O)CC(F)(F)F | -6.57%
O=S(=O)(NCC1(c2cccs2)CCOCC1)c1ccc2c(c1)OCCO2 | -2.31%
O=C(NCC1CCS(=O)(=O)C1)N(Cc1ccco1)C1CC1 (stereo not given) | -4.86%
Cc1cnn(C2CN(CCOc3ccccc3C#N)C2)c1 | 6.15%
COCc1nc(C2CC2)nn1-c1ccccc1Cl | -1.23%
CC1(C)CC1(C(=O)N1CC(c2cccnc2)C1)c1ccccc1F (stereo not given) | -6.17%
CCCNc1ncc(CN2CCC3(CCNC(=O)CC3)CC2)cn1 | -1.43%
Cc1cc(C)c2cc(C(=O)N3CCNC(=O)C3)[nH]c2c1 | 1.52%
COc1cccc(CN2C[C@H]3CC[C@H]2C3)c1OCCN1CCOCC1 | -4.89%
Cc1cc(NC(=O)NCCC(=O)N2CCCc3ccccc32)no1 | -0.372%
NC(=O)COc1cccc(Cn2cc(Br)cn2)c1 | 3.8%
CCc1nc(N)nc(NCCC(=O)N2CCCC2)c1C | 4.47%
Cc1ccc(C(=O)NC2CCCN(S(C)(=O)=O)C2)c(=O)[nH]1 (stereo not given) | -0.668%
CCc1onc(C)c1C(=O)N1CCN(c2ncc3c(n2)CCOC3)CC1 | 13%
CCC1(CC)CC(=O)N(CC(O)c2ccc(Cl)cc2)C1=O (stereo not given) | 7.86%
CN(Cc1cnc(N)nc1)C(=O)C1CCN(C(=O)C2CCCC2)CC1 | -0.173%
COc1ncccc1-c1cc(C(N)=O)ccn1 | 1.56%
Cc1cc(C(=O)NCCN2CCC(C)CC2)nn1C(C)(C)C | 5.48%
